The full list was thinned out, with hits kept by preference.
L3MBTL1 inh: inhibitors of human L3MBTL1; Q9Y468; AlphaScreen L3MBTL1–H3K9me1 peptide binding; Potency, µM (series often up to 57.1 µM), for the others: top-dose activity, negative = inhibition, usual class: inhibitors; actives 0.66% (n = 230,000); note: nearly all actives have a fitted effect of over 60% in size
Target sequence (Q9Y468 whole entry, looked up): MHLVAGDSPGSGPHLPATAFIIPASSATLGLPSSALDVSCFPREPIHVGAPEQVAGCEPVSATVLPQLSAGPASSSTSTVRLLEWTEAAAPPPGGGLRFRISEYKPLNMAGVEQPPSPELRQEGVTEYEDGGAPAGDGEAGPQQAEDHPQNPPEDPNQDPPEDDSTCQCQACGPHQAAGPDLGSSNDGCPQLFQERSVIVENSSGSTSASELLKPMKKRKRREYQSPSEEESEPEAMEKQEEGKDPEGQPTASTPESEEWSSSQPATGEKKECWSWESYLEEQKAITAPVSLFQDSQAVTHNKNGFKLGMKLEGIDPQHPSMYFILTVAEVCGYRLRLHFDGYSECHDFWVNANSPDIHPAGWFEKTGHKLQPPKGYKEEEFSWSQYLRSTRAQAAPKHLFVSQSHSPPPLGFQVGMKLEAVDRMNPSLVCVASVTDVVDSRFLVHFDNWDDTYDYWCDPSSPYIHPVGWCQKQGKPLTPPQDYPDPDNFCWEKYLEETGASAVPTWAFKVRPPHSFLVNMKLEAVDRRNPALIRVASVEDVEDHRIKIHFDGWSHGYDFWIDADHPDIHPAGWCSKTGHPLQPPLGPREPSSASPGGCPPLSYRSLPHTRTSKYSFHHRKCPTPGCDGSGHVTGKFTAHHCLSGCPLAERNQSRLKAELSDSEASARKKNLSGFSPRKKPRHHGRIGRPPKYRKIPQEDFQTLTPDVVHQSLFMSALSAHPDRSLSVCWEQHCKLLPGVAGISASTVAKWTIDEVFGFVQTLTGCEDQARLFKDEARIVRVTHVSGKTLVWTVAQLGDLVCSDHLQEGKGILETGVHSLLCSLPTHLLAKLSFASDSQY
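L3MBTL1 50 nM + b-AHA-H3(1-15)K9me1 75 nM, 30 min RT; compound added, 30 min RT; streptavidin donor/Ni-chelate acceptor beads 10 ug/mL each final, 30 min RT dark; AlphaScreen read.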
KDM4E inh: inhibitors of human JMJD2E histone demethylase. Potency, µM (titrated, usually from 57.1 µM), without a hit: at the highest dose activity change, negative = inhibition, actives largely listed as inhibitors. AID 2147. actives 1.6% (n = 230,000). JMJD2E catalytic domain, FDH-coupled NADH fluorescence (FDH is formaldehyde dehydrogenase);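 note: 0% = wells with enzyme and -100% = buffer wells without enzyme; nearly all actives have a fitted effect of over 50% in size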
APEX1 inh: APE1 (human) endonuclease inhibition. Potency, µM (titrated, usually from 65.8 µM), for inactives: at the highest dose activity change, negative = inhibition, hits mostly inhibitors. recombinant APE1, TAMRA/BHQ-2 abasic DNA cleavage fluorescence. AID 2517. actives 0.35% (n = 350,000). P27695;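 note: plate controls were vehicle for no effect and reference inhibitor for full effect; nearly all actives have a fitted effect of over 55% in size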
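Kinetic fluorescence read (525 ex/598 em nm, three reads 60 s apart) of AP-site incision; signal = third minus first read. Enzyme 0.75 nM, dual-labelled THF duplex 50 nM, compound preincubation 15 min RT.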
RECQ1 inh-1: blocks DNA unwinding by human RECQ1; Potency, µM (titrated, usually from 57.3 µM), inactives show at the highest dose activity, negative = inhibition, usual class: inhibitors; P46063; actives 0.54% (n = 240,000); RECQ1 DNA unwinding, red fluorescence kinetic read;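 note: plate controls were vehicle for no effect and no enzyme for full effect; nearly all actives have a fitted effect of over 30% in size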
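50 nM RECQ1T1 preincubated 15 min with compound in Tris pH 8.0 buffer with MgCl2, DTT, Tween-20 and 2.5 ug/ml poly(dI-dC); started with 200 nM TAMRA/BHQ-2 forked duplex and 2 mM ATP. Unwinding read as fluorescence (525/598 nm), two reads 2 h apart.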
TDP1 block: inhibitors of human tyrosyl-DNA phosphodiesterase TDP1; Q9NUW8; recombinant TDP1, AlphaScreen DNA substrate cleavage; Potency, µM (series often up to 130 µM), without a hit: at the highest dose activity change, negative = inhibition, most hits filed as inhibitors; actives 0.28% (n = 350,000); AID 485290; note: nearly all actives have a fitted effect of over 40% in size
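Recombinant E. coli-expressed Tdp1 (1 nM) preincubated with compound 15 min at RT, then 5'-biotin/3'-phosphotyrosine-FITC DNA substrate (15 nM) added for 5 min. AlphaScreen beads (10 ug/ml) added, 10 min RT; tyrosine-FITC cleavage read as signal loss.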
BLM inh: Bloom syndrome helicase (human) inhibition | Potency, µM (titrated, usually from 56.1 µM), without a hit: top-dose activity change, negative = inhibition, actives largely listed as inhibitors | actives 0.2% (n = 350,000) | recombinant BLM DNA unwinding, fluorescence dequenching;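 note: plate controls were vehicle for no effect and no enzyme for full effect; nearly all actives have a fitted effect of over 35% in size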
RECQ1 inh conf: confirmation of human RECQ1 helicase inhibitors; shares compounds with RECQ1 inh-1; RECQ1 helicase DNA unwinding, fluorescence; Potency, µM (doses to about 229 µM), for inactives: at the highest dose activity change, negative = inhibition, hits mostly inhibitors; actives 28% (n = 610); AID 2708; note: nearly all actives have a fitted effect of over 45% in size
ADP FP counter: displaces ADP in a fluorescence polarization counter-screen for RECQ1 hits | shares compounds with RECQ1 inh-1 | ADP fluorescence polarization displacement counterscreen | Potency, µM (titrated, usually from 228 µM), for inactives: at the highest dose activity change, negative = inhibition, hits mostly inhibitors | actives 27% (n = 530) | AID 2711; note: nearly all actives have a fitted effect of over 45% in size
RECQ1 inh-2: confirmation of human RECQ1 helicase inhibitors | Potency, µM (highest dose often 119 µM), inactives show at the top dose activity, negative = inhibition, most hits filed as inhibitors | actives 15% (n = 1,100) | shares compounds with RECQ1 inh-1 | AID 504841 | recombinant RECQ1 DNA unwinding, red fluorescence; note: nearly all actives have a fitted effect of over 50% in size
Numbers without * were called inactive; i = inactive; ? = inconclusive; . = not tested or not shown; ! = not active in a repeat; [ ] = dose if it differs, or a comment. Unless noted, calls come from the whole dose curve; as a rule, active = well fitted curve in the direction sought with a large enough effect; inconclusive = small, poorly fitted or top-dose-only effect, or another doubt; inactive = no such curve, though single readings can be large; an effect the other way counts as inactive or inconclusive. Unless noted, % is set by controls: 0 for no effect and ±100 for the full control effect; potency is the fitted concentration of half-maximal effect.

SMILES | L3MBTL1 inh | KDM4E inh | APEX1 inh | RECQ1 inh-1 | TDP1 block | BLM inh | RECQ1 inh-2 | others
Cc1c2c(=O)n(-c3nc4ccccc4s3)nc-2cc(O)n1Cc1ccccc1 | . | ? | ? | 22µM* | 10% | 16µM* | -6% | RECQ1 inh conf=45µM*;ADP FP counter=48%[91.9 µM]
CC(C)CC1=C/C(=C/c2ccc(-c3ccccc3)o2)C(=O)O1 | ? | ? | ? | 25µM* | 5% | -25% | . | RECQ1 inh conf=?
Oc1cc(NCc2cccnc2)ccc1-c1nc2ccccc2o1 | -8% | ? | 0% | -10% | 6% | -4% | .
O=C(c1cc(-c2ccco2)on1)N1CCCc2ccccc21 | 0% | -8% | 12% | 40µM* | 9% | -22% | ?
CC(C)(C)n1ncc2c(=O)n(Cc3ccc(SC(F)(F)F)cc3)cnc21 | . | . | -7% | . | . | . | .
CC1CCN(C(=O)Cn2cc(SCC(=O)NCc3ccccc3Cl)c3ccccc32)CC1 | . | . | . | . | 3% | -5% | .
Cc1cc(C)c(S(=O)(=O)NCC(c2cccs2)S(=O)(=O)c2ccccc2)c(C)c1 (centres undefined) | . | . | . | . | 0% | 1% | .
CCCCNC(=O)c1onc(CSc2ccccc2)c1C(=O)O | 12% | -10% | -13% | -12% | 6% | -6% | .
Cc1cccc(N=C2NC(=O)/C(=C/C=C/c3ccco3)S2)c1 | ? | ? | ? | 35µM* | 3% | ? | ?
COc1ccc(C2CC(=O)c3cc(-c4nc(-c5cccc([N+](=O)[O-])c5)cs4)c(=O)n(-c4ccc(C)c(C)c4)c3C2)cc1 (centres undefined) | . | . | . | . | 0% | -5% | .
Cc1cc(O)cc(O)c1C(=O)OC1(C)C(=O)C=C2C=C(/C=C/C(=O)O)OC=C2C1=O (centres undefined) | . | ? | 14µM* | 28µM* | . | 84% | ?
O=C(O)C(O)c1ccccc1 (centres undefined) | 7% | -2% | 2% | -12% | 7% | 3% | .
CCCCC1=CC2=C(c3ccco3)C(=O)C(C)(OC(=O)c3ccc(OC)cc3)C(=O)C2=CN1Cc1ccccc1 (centres undefined) | . | 16µM*! | 7%[12.4 µM] | ? | 6%[12.3 µM] | -3%[12.4 µM] | -9%
C=CCn1c(O)c(N=NC(=O)CNC(=O)/C=C/c2ccco2)c2ccccc21 | ? | -4% | ? | ? | ? | ? | ?
CNc1ccc(Br)cc(C(=O)/C=C/c2cccc(OC)c2)c1=O | ? | ? | ? | 28µM* | 3% | -29% | ?
COc1ccc(Cn2cccc(NC(=O)Nc3cccc(OC)c3)c2=O)cc1 | . | ? | -1% | ? | 3% | -11% | -17%
O=C(/C=C/c1ccco1)NC(=S)Nc1ccc(Cl)cn1 | . | ? | ? | 25µM* | -7% | -10% | -22%
O=C(C1CCC1)N1CCc2cc(S(=O)(=O)NC3CCCC3)ccc21 | 1% | 4% | 10% | -6% | 5% | -4% | .
CCCCc1cc(=O)oc2cc(C)c(CN3CCCC3)c(O)c12 | ? | ? | -12% | 13µM* | . | ? | ? | RECQ1 inh conf=20µM*;ADP FP counter=50µM*
CCNc1ccc(C(=O)OCC(=O)NCCN2C(=O)CSC2=O)cc1[N+](=O)[O-] | -27% | -27% | 3% | ? | 1% | 0% | 5%
O=C(N/N=C/c1ccc[nH]1)c1ccccc1O | -1% | -8% | 18% | 3.5µM* | 0% | -4% | . | RECQ1 inh conf=8%[114 µM];ADP FP counter=14%[91.9 µM]
CCNc1nc(NCC)n2c(SCC(=O)Nc3ccccc3)nnc2n1 | 8% | 25% | 12% | i | 5% | -6% | .
COc1cc(N2CCCC2)c(OC)cc1/C=C(/C#N)c1cccc(F)c1 | . | -14% | -7% | 4µM* | 13% | -12% | . | RECQ1 inh conf=?;ADP FP counter=?
O=C1/C(=C/c2ccco2)SC(=S)N1c1cccnc1 | 3.2µM* | ? | 4µM* | 8.9µM* | . | 32µM* | . | RECQ1 inh conf=50µM*;ADP FP counter=50µM*
CSc1ccc(C2C(C#N)=C(N)Oc3c2ccc(=O)c2c(C)oc(C)c32)cc1 (centres undefined) | ? | ? | ? | ? | -2% | -4% | ?
SMILES | L3MBTL1 inh | KDM4E inh | APEX1 inh | RECQ1 inh-1 | TDP1 block | BLM inh | RECQ1 inh-2 | others
O=C(O)c1ccc(CN2C(=O)CSC2=S)cc1 | ? | -8% | ? | 16µM* | ? | -2% | -22% | RECQ1 inh conf=-1%[114 µM];ADP FP counter=48%[91.9 µM]
COc1ccc(C)cc1N(CC(=O)N/N=C/c1ccccc1C(=O)O)S(=O)(=O)c1ccccc1 | . | 0% | 1% | 0% | 0% | -3% | . | RECQ1 inh conf=0%;ADP FP counter=9%
Cn1c(Cn2nnc3ccccc32)nnc1SCC(=O)N1c2ccccc2Sc2ccccc21 | 21% | -1% | ? | i | 10% | -5% | . | RECQ1 inh conf=-4%;ADP FP counter=25%
CCc1ccccc1N1CSC2=C(C#N)C(c3cc(OC)c(OC)cc3OC)CC(=O)N2C1 (centres undefined) | . | ? | -1% | 2% | -2% | -19% | .
COc1ccc(CNC(=O)Cn2ccc3cc(S(=O)(=O)N4CCCCC4)ccc32)cc1OC | . | . | . | . | 8% | -3% | .
CCN(CC)S(=O)(=O)c1ccc(C(=O)NC(=S)N(CCC#N)Cc2cccnc2)cc1 | 11% | -6% | 2% | -4% | 5% | 0% | . | RECQ1 inh conf=0%;ADP FP counter=1%
O=C1CSC(=S)N1c1cccnc1 | -3% | -19% | 6% | 32µM* | 5% | -5% | -2%
N#Cc1c(=O)c2nc(NCc3ccccc3)ncc2n2ccccc12 | . | ? | 0% | i | 5% | -4% | .
CN(C)c1ccc(NC(=O)CSc2nnc(-c3ccco3)c(-c3ccco3)n2)cc1 | . | . | -18% | . | . | -8% | .
O=C(Nc1cc(S(=O)(=O)N2CCOCC2)ccc1Cl)c1ccc(=O)[nH]c1 | -3% | . | -8% | . | -5% | . | .
NCC(=O)N[C@@H](CCCN=C(N)N)C(=O)NCC(=O)N[C@@H](CCC(=O)O)C(=O)N[C@@H](CO)C(=O)O | . | . | -4% | 10% | 11% | 0% | .
COCCn1c(C)cc(C(=O)CSc2nnc(-c3cccnc3)n2-c2ccccc2F)c1C | -9% | 1% | 1% | 3.2µM* | 6% | -12% | . | RECQ1 inh conf=?;ADP FP counter=50µM*
O=[N+]([O-])c1ccc(O)c2ncccc12 | ? | ? | 11% | -5% | 11% | -10% | .
